PubChem BioAssay (NCI)
This is part of a sample that, as a whole, favours compounds with a hit. Of some 83,000 tested, about 20% had one in any assay.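 48-hour exposure, single concentration, 96-well plates; percent growth endpoint where 0 means no net growth. Active: below 10.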 Active and inactive are the calls of the source.

Each compound was assayed on SK-MEL-28 melanoma (assay: NCI-60 one-dose screen, 48 h (100 = growth as untreated, 0 = no growth, -100 = all killed)). Settings: 10 µM.
Description: Growth inhibition of the SK-MEL-28 human tumor cell line is measured as a screen for anti-cancer activity. Cells are grown in 96 well plates and exposed to the test compound for 48 hours. Compounds are tested at a single concentration, which is 10^-5 M for most compounds. The reported endpoint is percent growth (GI% or GIPRCNT), where numbers from 0 - 100% represent growth inhibition, and numbers from -100% - 0 represent cell death. For example, a value of 40 represents 60% growth inhibition. A value of 0 means no net growth occurred over the course of the experiment. A value of -40 indicates 40% of cells at the beginning of the experiment died by the end of the experiment. A value of -100 means all cells are dead at the end of the experiment.
NCI-60 Human Tumor Cell Lines Screen was performed using the standard one-dose NCI protocol, which is described in more detail at https://dtp.cancer.gov/discovery_development/nci-60/default.htm.
Compounds with GIPRCNT values below 10 were considered active. Activity score was based on GIPRCNT using the following formula: […]
Score is 0 for GIPRCNT values of 100 or above, 50 for GIPRCNT values of 0, and 100 for GIPRCNT values of -100.
`O=C(/C(=C/c1ccccc1)CBr)c1ccccc1` was tested, and the growth was 94.4% (inactive).
`BrC/C=C/C[P+](c1ccccc1)(c1ccccc1)c1ccccc1` was tested, and the growth was 53.2% (inactive).
With `O=c1[nH]cc(F)c(=O)[nH]1` the growth was 62.2% (inactive).
`Cc1cnc(/C=N\NC(N)=S)c2cccc(N)c12` was tested, and the growth was 34.5% (inactive).
`CN(C)CCC(=O)c1c[nH]c2ccccc12` was tested, and the growth was 115% (inactive).
For `CSc1ccc2c(c1)C(N1CCN(C)CC1)Cc1ccccc1S2` (stereo not drawn), the growth was -63.8% (active).
`CCCCCCCCCCCCCCCCCN` was tested, and the growth was 101% (inactive).
For `Nc1ccc2cc(Br)c3ccccc3c2c1`, the growth was 80.8% (inactive).
With `COc1cc(C(C)(C)C)cc(OC)c1C(O)(c1c(OC)cc(C(C)(C)C)cc1OC)c1c(OC)cc(C(C)(C)C)cc1OC` the growth was -99.4% (active).
For `N#C/C(=C1C=C/C(=N\O)C(Cl)=C\1)c1ccccc1`, the growth was 68.9% (inactive).
For `Cc1cc(NCCCN(C)C)c2ccc3c(ccc4c(NCCCN(C)C)cc(C)nc43)c2n1`, the growth was -97.6% (active).
For `S=c1[nH]nc(Cc2ccccc2)c(=S)[nH]1`, the growth was 114% (inactive).

Same assay, conditions: 50 µM
In the case of `O=c1[nH]cc(F)c(=O)[nH]1`, the growth is reported as 50.9% (inactive).
